# Assay results from the supplement of paper PMC8728848.
# The full list was thinned out, with the strongest signals kept by preference.
# B1: FliD (Clostridium difficile) (protein)
# chain: MSSISPVRVTGLSGNFDMEGIIEASMIRDKEKVNKAKQDQQIVKWKQEIYRDIIKESKNLYDKYLNGDSPNSITNKKAYSATRITSSDESIIVAKGSAGAEKINYQFAVSQMAEPAKVTIKLNSSDPIVQQFPPNASGASSLNIGGVNIPISEQDTTSTIVSKINSLCADNDIRASYSEMTGELIISRKQTGSSSDIDLKVIGNDSLAGQIASDNGITFTTDASGTKSAVVYGKNLEADVTDDQGRVTHISKEQNSFKIDNIDYNVNSKGSAKLVSVTDTEEATKNMKAFVDDYNALMDKVYGLVTTKKSKDYPPLTDEQKDDMTTEEIEKWEKKAKEGILRNDDELRAFVEDIQSMFFGDADTIIALRKLGISEHENYNKKGQISFNADTFSKALIDDSDKVYKALAGYSSNYDDKGMFEKLKKIVFEYSGSSASKLTKKAGMENSSSASQNVYSKQIAEQERNISRLVEKMNDKEKRLYAKYSALESLLNKYSSQMNYFSQAQGN
# How the values were obtained:
# Assay in all cases: glycan array binding signal (z-score within array); higher = stronger binding
# Conditions in all cases: glycan notation: IUPAC condensed, linker removed
# Kdn(a2-3)Gal(b1-4)GlcNAc = biological target: Kdn(a2-3)Gal(b1-4)GlcNAc
# Summary of the method: (§1)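 The binding signal is a Z-score computed within each array. Data were drawn from 3228 arrays in the Consortium for Functional Glycomics database, restricted to those with a known protein sequence. Scores were averaged over arrays of the same protein sequence at different concentrations or buffers, and over linkers, and negative values can be taken as non-binding.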
# [1] = biological target: Kdn(a2-3)Gal(b1-4)[Fuc(a1-3)]GlcNAc
# Summary of the method: as §1
# [2] = biological target: Man(a1-2)Man(a1-2)Man(a1-3)Man
# Summary of the method: as §1
# [3] = biological target: Man(a1-3)[Man(a1-6)]Man(b1-4)GlcNAc(b1-4)[Fuc(a1-6)]GlcNAc
# Summary of the method: as §1
# Neu5Ac(a2-3)Gal = biological target: Neu5Ac(a2-3)Gal
# Summary of the method: as §1
# [4] = biological target: Neu5Ac(a2-3)Gal(b1-4)GlcNAc(b1-2)[Neu5Ac(a2-3)Gal(b1-4)GlcNAc(b1-6)]Man(a1-6)[Neu5Ac(a2-3)Gal(b1-4)GlcNAc(b1-2)Man(a1-3)]Man(b1-4)GlcNAc(b1-4)GlcNAc
# Summary of the method: as §1
# [5] = biological target: Neu5Ac(a2-3)Gal(b1-4)GlcNAc(b1-3)Gal(b1-4)GlcNAc
# Summary of the method: as §1
# [6] = biological target: Neu5Ac(a2-3)Gal(b1-4)GlcNAc(b1-3)Gal(b1-4)GlcNAc(b1-2)Man(a1-3)[Neu5Ac(a2-3)Gal(b1-4)GlcNAc(b1-3)Gal(b1-4)GlcNAc(b1-2)Man(a1-6)]Man(b1-4)GlcNAc(b1-4)GlcNAc
# Summary of the method: as §1
# [7] = biological target: Neu5Ac(a2-3)Gal(b1-4)[Fuc(a1-3)]GlcNAc(b1-2)Man
# Summary of the method: as §1
# Neu5Ac(a2-3)GalNAc = biological target: Neu5Ac(a2-3)GalNAc
# Summary of the method: as §1
# [8] = biological target: Neu5Ac(a2-6)Gal(b1-4)GlcNAc
# Summary of the method: as §1
# [9] = biological target: Neu5Ac(a2-6)Gal(b1-4)GlcNAc(b1-2)Man(a1-6)Man(b1-4)GlcNAc(b1-4)GlcNAc
# Summary of the method: as §1
# [10] = biological target: Neu5Ac(a2-6)Gal(b1-4)GlcNAc(b1-2)Man(a1-6)[Man(a1-3)]Man(b1-4)GlcNAc(b1-4)GlcNAc
# Summary of the method: as §1
# [11] = biological target: Neu5Ac(a2-6)Gal(b1-4)GlcNAc(b1-3)Gal(b1-4)[Fuc(a1-3)]GlcNAc(b1-3)Gal(b1-4)[Fuc(a1-3)]GlcNAc
# Summary of the method: as §1
# [12] = biological target: Neu5Ac(a2-8)Neu5Ac(a2-8)Neu5Ac
# Summary of the method: as §1
# [13] = biological target: Neu5Ac9Ac(a2-3)Gal(b1-3)GlcNAc
# Summary of the method: as §1
# [14] = biological target: Neu5Ac9Ac(a2-6)Gal(b1-4)GlcNAc
# Summary of the method: as §1
# Neu5Gc(a2-3)Gal(b1-4)Glc = biological target: Neu5Gc(a2-3)Gal(b1-4)Glc
# Summary of the method: as §1
binder,measurement,setting,value
B1,glycan array binding signal (z-score),Kdn(a2-3)Gal(b1-4)GlcNAc,-0.204
same,glycan array binding signal (z-score),[1],0.919
same,glycan array binding signal (z-score),[2],-0.247
same,glycan array binding signal (z-score),[3],-0.274
same,glycan array binding signal (z-score),Neu5Ac(a2-3)Gal,-0.168
same,glycan array binding signal (z-score),[4],-0.056
same,glycan array binding signal (z-score),[5],-0.084
same,glycan array binding signal (z-score),[6],-0.025
same,glycan array binding signal (z-score),[7],-0.222
same,glycan array binding signal (z-score),Neu5Ac(a2-3)GalNAc,1.09
same,glycan array binding signal (z-score),[8],-0.197
same,glycan array binding signal (z-score),[9],-0.179
same,glycan array binding signal (z-score),[10],-0.197
same,glycan array binding signal (z-score),[11],-0.193
same,glycan array binding signal (z-score),[12],-0.239
same,glycan array binding signal (z-score),[13],0.957
same,glycan array binding signal (z-score),[14],-0.19
same,glycan array binding signal (z-score),Neu5Gc(a2-3)Gal(b1-4)Glc,-0.194
